Sampled rows, rich in hits. Any-hit rate of the full collection: about 3.7%.
DRD3 antagonist = antagonists of human D3 dopamine receptor; AID 652054; D3R cells, DiscoveRx beta-arrestin luminescence, antagonist mode; hits give low values; max response, negative = inhibition, %; 2.5% of 360,000 active; P35462; in the data active = max response below about -50%; inconclusive = no clear call, values can overlap the other calls
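Cells plated overnight at 1500 cells/well, then exposed to library compounds with dopamine controls for 90 minutes at 37 degrees C. DiscoveRx reagent added for 30–60 minutes at room temperature; luminescence read, quantitative HTS format.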
D3 ag = agonists of human D3 dopamine receptor | P35462 | 0.58% of 410,000 active | D3R DiscoveRx beta-arrestin cells, luminescence, 90 min | AID 652048 | max activation, %; in the data active = max activation above about 30%
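Cells at 1500/well, incubated overnight, then treated with pinned compounds (dopamine as control) for 90 min at 37 degrees C. DiscoveRx reagent added for 30 - 60 minutes at room temperature; luminescence read.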
RGS4 inhibitor = blocks human RGS4-accelerated GTP hydrolysis; P49798; Transcreener GDP fluorescence polarization, RGS4-accelerated GTP hydrolysis; Potency, µM (series often up to 114 µM), hits mostly inhibitors; 0.039% of 390,000 active; AID 504845; note: nearly all actives have a fitted effect of over 75% in size
Target sequence (P49798 whole entry, looked up): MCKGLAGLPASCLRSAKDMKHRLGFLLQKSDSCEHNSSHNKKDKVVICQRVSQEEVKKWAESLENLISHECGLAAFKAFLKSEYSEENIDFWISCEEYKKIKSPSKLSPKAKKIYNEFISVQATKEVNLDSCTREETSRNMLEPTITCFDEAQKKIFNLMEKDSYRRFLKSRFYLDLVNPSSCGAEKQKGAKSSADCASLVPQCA
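MLSMR compounds (23 nl, pin-transferred) preincubated 10 min at room temperature with a 500nM (2x) first reagent, then RGS4 at 900nM (2x) plus Transcreener GDP mix added; fluorescence polarization (620/688 nm) read before and after 90 min at 30 °C.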
BRCA1 expr act = BRCA1 expression activation. MCF7-BRCA1-FFLuc reporter, luminescence, 48 h; response scale: scaled: vehicle 0%, 10 µM genistein 100%. Potency, µM (top dose mostly 46.1 µM), usual class: activators. 1.1% of 380,000 active; note: nearly all actives have a fitted effect of over 80% in size
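48 h compound treatment of MCF7-BRCA1-FFLuc cells (phenol-red free MEM, 37 °C), then 15 min with luciferase substrate and luminescence imaging.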
B2AR arrestin = recruits beta-arrestin to the human beta2-adrenergic receptor | P07550 | beta-arrestin recruitment to beta2AR, cell-based reporter | Potency, µM (doses to about 46.1 µM), usual class: activators | 0.02% of 330,000 active | AID 492947; note: nearly all actives have a fitted effect of over 65% in size
Target sequence (P07550 whole entry, looked up): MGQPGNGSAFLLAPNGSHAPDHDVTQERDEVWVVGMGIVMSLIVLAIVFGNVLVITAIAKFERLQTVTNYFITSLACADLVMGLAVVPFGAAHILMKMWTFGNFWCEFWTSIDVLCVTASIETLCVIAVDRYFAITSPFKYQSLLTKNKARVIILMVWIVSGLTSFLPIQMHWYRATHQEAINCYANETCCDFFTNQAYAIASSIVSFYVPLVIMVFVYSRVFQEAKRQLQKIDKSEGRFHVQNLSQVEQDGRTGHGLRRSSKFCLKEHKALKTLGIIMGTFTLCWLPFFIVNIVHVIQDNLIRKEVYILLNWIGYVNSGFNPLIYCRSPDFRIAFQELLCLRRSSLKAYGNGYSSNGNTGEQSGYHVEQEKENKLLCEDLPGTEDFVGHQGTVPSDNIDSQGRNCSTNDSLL
PTHR1 agonist = PTHR1 (human) receptor agonism | HEK293 GP2 PTHR1 cells, GloSensor cAMP luminescence, 1 h | Q03431 | Potency, µM (doses to about 115 µM), actives largely listed as activators | AID 743266 | 0.075% of 410,000 active; note: nearly all actives have a fitted effect of over 55% in size
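HEK-293-derived GP2 cells expressing PTHR1 and a GloSensor cAMP reporter, 3,000/well, plated overnight, given luciferin plus IBMX (each 0.5 mM as added) for 1 h at 37 °C, then compound for 1 h at 37 °C. Luminescence was read after 15 min at room temperature.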
Of the large screens only hits and unclear results are named; the others gave an inactive call; ! = a repeat was not active. Unless noted, calls come from the whole dose curve; as a rule, active = well fitted curve in the direction sought with a large enough effect; inconclusive = small, poorly fitted or top-dose-only effect, or another doubt; inactive = no such curve, though single readings can be large; an effect the other way counts as inactive or inconclusive.

CC(=O)c1cc(NC(=O)c2ccc(Cl)cc2)c(=O)oc1/C=C/N(C)C	DRD3 antagonist -72
COc1ccc(/C=C/C(=O)Nc2cccc(F)c2)cc1	none (no result: DRD3 antagonist, BRCA1 expr act, B2AR arrestin)
CC(OC(=O)c1c2c(nc3ccccc13)/C(=C\c1ccc3c(c1)OCO3)CCC2)C(=O)Nc1ccc(S(N)(=O)=O)cc1 (stereo not drawn)	none
CC(C)(C)NC(=O)COc1ccc(S(=O)(=O)N2CCCC2)cc1	none
c1ccc(CCNc2nc(-c3ccccc3)cs2)cc1	none (no result: DRD3 antagonist, RGS4 inhibitor, BRCA1 expr act, B2AR arrestin, PTHR1 agonist)
O=C(/C=C/c1ccco1)NCCc1ccccc1	BRCA1 expr act 6.3µM
CO[C@H]1C=CO[C@@]2(C)Oc3c(C)c(O)c4c(O)c(c5c(c4c3C2=O)=NC2(CCN(CC(C)C)CC2)N=5)NC(=O)/C(C)=C\C=C/[C@H](C)[C@H](O)[C@@H](C)[C@@H](O)[C@@H](C)[C@H](OC(C)=O)[C@@H]1C	none (no result: DRD3 antagonist, RGS4 inhibitor, BRCA1 expr act, B2AR arrestin, PTHR1 agonist)
Cc1ccc(-c2noc(C3CCCN(C(=O)c4ccccc4Br)C3)n2)o1 (stereo not drawn)	BRCA1 expr act 10µM
CCCCCCc1cc2cc(-c3nnc(-c4ccccc4OC)o3)c(=O)oc2cc1O	D3 ag 37
CCc1ccc2[nH]c(=O)c(CN(Cc3ccc4c(c3)OCO4)Cc3nnnn3C3CCCC3)cc2c1	D3 ag 35
Cc1ccc(CN2CCN(c3ccccn3)CC2)s1	DRD3 antagonist inconclusive, D3 ag 60
O=C(Nc1nccs1)c1ccc(-c2ccccc2[N+](=O)[O-])o1	BRCA1 expr act 3.5µM
Cn1c(CN2CCCC2)nc2cc(NC(=O)c3ccco3)ccc21	BRCA1 expr act 5.6µM
COC(=O)c1c(-c2ccc(Cl)cc2)noc1N1CCN(c2ccc(OC)cc2)CC1	D3 ag 69 (no result: DRD3 antagonist, BRCA1 expr act, B2AR arrestin)
COc1ccc(C(CNC(=O)COc2ccc(C)c(C)c2)N2CCCCC2)cc1 (stereo not drawn)	DRD3 antagonist -100.0
Cn1c(SCc2ccccc2)nccc1=O	none (no result: B2AR arrestin)
CC1CCN(c2cc3c(cc2F)c(=O)c(S(=O)(=O)c2cccc(Cl)c2)cn3Cc2ccccc2)CC1	none (no result: DRD3 antagonist, BRCA1 expr act, B2AR arrestin)
COc1ccc(-n2sc3c(c2=S)-c2cc(OC)ccc2NC3(C)C)cc1	none
CCc1nnc(NC(=O)/C=C/c2ccco2)s1	BRCA1 expr act 4µM
CN(C)c1ccc(-c2nnn(CC(=O)NCc3ccc4c(c3)OCO4)n2)cc1	BRCA1 expr act inconclusive
S=C(Nc1cc(Cl)cc(Cl)c1)N1CCN(c2ccccn2)CC1	none
CCN(CC)S(=O)(=O)c1cccc(-c2nnc(SCc3nnc(-c4ccccc4)o3)n2C)c1	DRD3 antagonist -50
CSc1ccc(CN(C)C(=O)C2CCN(C(=O)Nc3ccccc3)CC2)cc1	none
CCC(C)(C)n1nnnc1C(c1cc2cc3c(cc2[nH]c1=O)OCO3)N1CCCCC1 (stereo not drawn)	none
N#C/C(=C(/O)CN1CCCCC1)c1nc(-c2ccc(Cl)cc2)cs1	BRCA1 expr act 7.08µM
CC(C)C[C@H](NC(=O)[C@H](Cc1ccccc1)n1c(=O)[nH]c2ccccc2c1=O)C(=O)N1CCC(C(=O)O)CC1	none
COc1ccc(CNC(=O)c2ccc(-c3nc(CSc4ccccc4)c(C)o3)cc2)cc1	none (no result: DRD3 antagonist, BRCA1 expr act, B2AR arrestin)
O=C(Nc1ccc2nccnc2c1)c1cnccn1	RGS4 inhibitor inconclusive, BRCA1 expr act 11µM
Cc1[nH]nc2c1-c1nc3ccccc3nc1C(C)(C)C2	PTHR1 agonist 28µM
CCc1cccc(NS(=O)(=O)c2ccc3c(c2)N(C)CCO3)c1	none
CCN(CC)Cc1csc(C(N)=O)c1	DRD3 antagonist -52.8
Cc1ccccc1NC(=O)CCS(=O)(=O)c1ccc(Br)s1	none
CCc1nc(CN2CCCC(C(=O)c3ccc4c5c(cccc35)CC4)C2)c(C)[nH]1 (stereo not drawn)	DRD3 antagonist -51
CC1(Cc2ccc(F)cc2)C(=O)Nc2ccc(-c3cccnc3)cc21 (stereo not drawn)	none (no result: RGS4 inhibitor, B2AR arrestin)
CCOC(=O)COc1ccc2c(=O)c(-c3ccccc3)coc2c1	none
COc1ccc(NC(=O)CN(C)CC(=O)Nc2ccccc2SC)cc1	none
O=C1c2oc3ccccc3c(=O)c2C(c2ccc(Br)cc2)N1c1ccccn1 (stereo not drawn)	none (no result: DRD3 antagonist, BRCA1 expr act, B2AR arrestin)
O=C(CC(c1ccccc1)c1cc(Br)ccc1O)NCCN1CCOCC1 (stereo not drawn)	DRD3 antagonist inconclusive
CSc1ccc(CN2CCSCC2)cc1	none
Cc1ccnc(NC(=O)Nc2ccc(Br)cc2Cl)c1	DRD3 antagonist -53.7, RGS4 inhibitor inconclusive
COc1ccc(SCC(=O)Nc2ccc(N3CCN(C)CC3)c(F)c2)cc1	DRD3 antagonist -56
CC(=O)OCC(=O)[C@@]1(O)CC[C@H]2[C@@H]3CCC4=CC(=O)CC[C@]4(C)[C@H]3[C@@H](O)C[C@@]21C	none
CCOc1ccc(NC(=O)c2ccc(NC(=O)c3cn4c5c(c(N6CCN(C)CC6)c(F)cc5c3=O)OCC4C)cc2)cc1 (stereo not drawn)	none
O=C(Nc1cccc(Cl)c1Cl)c1csc([C@H]2C[C@H](O)[C@@H](CO)O2)n1	BRCA1 expr act inconclusive (no result: RGS4 inhibitor, B2AR arrestin)
CC(=O)N[C@@H](CCC(N)=O)C(=O)O	none (no result: DRD3 antagonist, RGS4 inhibitor, BRCA1 expr act, B2AR arrestin, PTHR1 agonist)
CC(C)OC(=O)NC(c1ccccc1)C(Cl)(Cl)Cl (stereo not drawn)	DRD3 antagonist -50
NS(=O)(=O)c1ccc(NC(=S)NCc2ccccc2Cl)cc1	DRD3 antagonist -68
Cc1noc(NS(=O)(=O)c2ccc(NC(=O)Nc3ccc(Cl)c(Cl)c3)cc2)c1C	DRD3 antagonist -77
Nc1nc(CSC(=S)N2CCOCC2)nc(Nc2ccccc2)n1	BRCA1 expr act inconclusive
Cc1cccc(C)c1NC(=O)C(C)n1c(-c2ccc(=O)[nH]c2)nc2ccccc21 (stereo not drawn)	none (no result: RGS4 inhibitor, BRCA1 expr act, B2AR arrestin)
S=C1NCCc2ccc(Cl)cc2C1c1ccccc1 (stereo not drawn)	DRD3 antagonist -61.6
Cc1ccccc1CS(=O)(=O)c1nnc([C@H](Cc2ccccc2)NC(=O)OC(C)(C)C)o1	DRD3 antagonist -53, RGS4 inhibitor inconclusive
COc1ccc(OC)c(-c2cc(C(=O)NCc3ccco3)no2)c1	DRD3 antagonist -54
O=C(Nc1ccc2c(c1)OCO2)c1cccc(Cl)c1	BRCA1 expr act 11µM
O=C(CN1CCN(c2ccccc2F)CC1)N1CCc2ccccc21	DRD3 antagonist -53.9
C/C=C(/C)C(=O)O[C@@H]1[C@H](OC(=O)C=C(C)C)c2c(ccc3ccc(=O)oc23)OC1(C)C	none
Cn1c(CN2CCCCC2)nc2cc(NC(=O)c3ccccc3)ccc21	none
Cc1ccc(Cn2c(C(=O)NCCCN3CCOCC3)cc3sccc32)cc1	DRD3 antagonist -51
O=C(NCc1cccs1)c1ccc2c(c1)sc1nc(-c3ccccc3)cn12	none (no result: DRD3 antagonist, BRCA1 expr act, B2AR arrestin)
Cc1ccc(S(=O)(=O)N2C3CCCCC3O[C@H]2CC(=O)OCc2ccccc2)cc1 (stereo partly drawn)	none (no result: RGS4 inhibitor, BRCA1 expr act, B2AR arrestin)
Cc1ccc(-n2c(SC3CCOC3=O)nc3ccccc3c2=O)cc1 (stereo not drawn)	none (no result: DRD3 antagonist, D3 ag, RGS4 inhibitor, BRCA1 expr act, PTHR1 agonist)
CC(=O)c1ccc(NC(=S)NCCc2ccccn2)cc1	BRCA1 expr act 10µM
